Sampled rows, rich in hits. Any-hit rate of the full collection: about 5.8%.
PK Bst: Pyruvate Kinase. purified pyruvate kinase, luminescence ATP production; ribose 5-phosphate activator present at AC10. Potency, µM. 51,000 tested, 1.2% active. AID 361, 2006; in the data active = potency below about 11 µM; inconclusive = mostly about 12 µM to 25 µM;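 the screen sought inhibitors and activators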;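 note: scaled between full activation by ribose 5 phosphate and full inhibition by luteolin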
TSHR agonist: qHTS Assay for Agonists of the Thyroid Stimulating Hormone Receptor. HEK293-CNG-TSHR cells (CNG channel as cAMP sensor), membrane potential dye, cAMP. Potency, µM (series often up to 57.1 µM), for inactives: top-dose activation, actives largely listed as activators. 73,000 tested, 0.48% active; active = well fitted activation curve with a large enough effect in the main read-out, with a control signal flat, not every such curve was filed as active; inconclusive = small, poorly fitted or top-dose-only effect, or a change in a side signal; inactive = no such curve, though single readings can be large or run the other way; % of control where 0% means no effect;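 note: the control signal comes from parental cells without the receptor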
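cAMP rise detected as CNG-channel membrane depolarization by fluorescent dye (emission 590 nm), 30 min after compound, following 60 min dye loading containing 100 uM RO 20-1724 at room temperature. Cells: TSHR/CNG HEK 293, with parental CNG HEK 293 as control.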
HEK293 cAMP cs: qHTS Assay for Agonists of the Thyroid Stimulating Hormone Receptor: Activators of Intracellular cAMP Concentrations in Parental HEK 293; parental HEK293 CNG cAMP sensor, membrane potential fluorescence; Potency, µM (doses to about 57.1 µM), inactives show at the top dose activation, most hits filed as activators; 73,000 tested, 2.5% active; AID 938, 2007; note: % of control where 0% means no effect; nearly all actives have a fitted effect of over 55% in size
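Parental HEK 293 cells stably expressing a cAMP-gated CNG channel were loaded with membrane potential dye containing 100 uM RO 20-1724 for 60 min. Compound added for 30 min; depolarization read as fluorescence intensity at 590 nm.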
GBA mod: Glucocerebrosidase | Lysosomal acid glucosylceramidase (Homo sapiens), P04062 | purified enzyme, resorufin glucoside fluorescence (screen aimed at inhibitors), 20 min | Potency, µM | 48,000 tested, 1.1% active; in the data active = potency below about 15 µM; inconclusive = mostly about 16 µM to 33 µM;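 note: the screen sought inhibitors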
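Normal human glucocerebrosidase (0.2 nM final) was assayed with resorufin β-D-glucopyranoside (30 uM final) in 50mM citric acid/KH2PO4, 10mM sodium taurocholate, 0.01% tween-20, pH 5.9. Compounds were titrated; fluorescence (Ex 548, Em 600) read after 20 min at RT.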
Luciferase inh: qHTS Assay for Inhibitors of Firefly Luciferase; 72,000 tested, 2.2% active; Luciferin 4-monooxygenase (Photinus pyralis), P08659; Potency, µM (highest dose often 57.1 µM), without a hit: top-dose activity change, negative = inhibition, actives largely listed as inhibitors; purified firefly luciferase, luminescence, 8 min; note: % is set by controls: 0 for no effect and ±100 for the full control effect; nearly all actives have a fitted effect of over 40% in size
Target sequence (P08659 whole entry, looked up): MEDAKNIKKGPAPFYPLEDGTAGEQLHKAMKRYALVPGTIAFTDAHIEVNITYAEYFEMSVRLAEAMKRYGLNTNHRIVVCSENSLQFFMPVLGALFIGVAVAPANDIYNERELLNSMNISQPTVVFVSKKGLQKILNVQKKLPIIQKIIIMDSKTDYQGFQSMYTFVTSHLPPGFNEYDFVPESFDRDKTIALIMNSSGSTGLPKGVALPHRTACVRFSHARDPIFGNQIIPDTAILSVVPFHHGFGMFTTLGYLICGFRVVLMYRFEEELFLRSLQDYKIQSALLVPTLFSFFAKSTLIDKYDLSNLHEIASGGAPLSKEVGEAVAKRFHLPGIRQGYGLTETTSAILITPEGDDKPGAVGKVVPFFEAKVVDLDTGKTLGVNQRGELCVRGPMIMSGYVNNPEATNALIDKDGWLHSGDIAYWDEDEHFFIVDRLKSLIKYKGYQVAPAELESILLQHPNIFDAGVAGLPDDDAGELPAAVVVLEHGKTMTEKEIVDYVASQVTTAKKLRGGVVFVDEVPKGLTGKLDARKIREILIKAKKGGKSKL
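qHTS concentration-response profiling: light output of P. pyralis luciferase with luciferin and 10 uM ATP, imidazole buffer pH 7.2. Read by luminescence after 8-min room-temperature incubation.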
An asterisk follows results filed as active; i = inactive; ? = inconclusive; / = no result shown; [ ] = dose if it differs, or a comment. Unless noted, calls come from the whole dose curve; as a rule, active = well fitted curve in the direction sought with a large enough effect; inconclusive = small, poorly fitted or top-dose-only effect, or another doubt; inactive = no such curve, though single readings can be large; an effect the other way counts as inactive or inconclusive. Potency is the fitted concentration of half-maximal effect.

SMILES	PK Bst	TSHR agonist	HEK293 cAMP cs	GBA mod	Luciferase inh
CC1(c2ccncc2)Nc2ccccc2-c2nc3ccccc3n21 (stereo not given)	>57	25µM*	6%	>77	-21%
CC(C)OC(=O)CSc1nnc(-c2ccc(O)cc2)n1Cc1ccccc1	/	/	15%	>77	25µM*
COc1ccc(-c2nc(CS(=O)(=O)CC(=O)NCCc3cc(OC)ccc3OC)c(C)o2)cc1	>57	?	25µM*	>77	-3%
CC[C@@H](CS(=O)(=O)O)[N+](=O)[O-]	/	-5%[11.4 µM]	-1%[11.4 µM]	/	2%[11.4 µM]
CCOC(=O)c1sc(NC(=O)CSc2nnc(-c3ccco3)n2CC)c(C(=O)OCC)c1C	>57	?	?	>77	-1%
COc1cccc(C(=O)NC2=NCCS2)c1	i	-5%	-10%	>77	16µM*
CCN(Cc1ccccc1)C(c1ccccn1)c1nnnn1C(C)(C)CC (stereo not given)	>57	?	5µM*	>77	-30%
COc1ccc(Oc2cn[nH]c2-c2ccc(O)cc2O)cc1	>57	?	2µM*	>77	2%
CO[C@@H]1COC(=O)CC=C[C@@H](C)[C@@H]2C=C[C@H](O)[C@@H](COC(=O)[C@H](C)NC(=O)CC=C[C@H]1C)O2	/	2%[11.4 µM]	-2%[11.4 µM]	/	0%[11.4 µM]
CCc1nnc(NC(=O)c2ccc(OC)cc2OC)s1	/	?	25µM*	/	7.9µM*
CCCC(c1nnnn1Cc1ccccc1)N1CCN(c2ccccc2OC)CC1 (stereo not given)	>57	?	10µM*	>77	2%
Fc1ccccc1OCCSc1nnnn1-c1ccccc1	/	/	30%	>77	16µM*
COc1ccc(C(OCCN2CCC[C@@H](C(=O)O)C2)(c2ccc(OC)cc2)c2ccc(OC)cc2)cc1	/	13%	-3%	/	-1%
COC(=O)c1ccc(OCC(=O)c2ccc(O)cc2O)cc1	/	16%	22%	?	13µM*
CC(C)c1ccc(S(=O)(=O)N2CCN(C(=O)c3cccc(F)c3)CC2)cc1	>57	?	20µM*	15*	0%
N#Cc1nc(COc2ccc(F)cc2)oc1N1CCCC1	>57	?	?	>77	-2%
CCC1CCc2c(sc(NC(=O)c3ccoc3C)c2C(N)=O)C1 (stereo not given)	/	-3%	-11%	>77	13µM*
COc1cccc(NC(=O)COc2ccccc2C(N)=O)c1	?	-1%	-3%	>77	7.9µM*
C/C(CCN1CCCc2nc(C)c(C)cc21)=N\OC[C@@H](O)COCc1ccco1	/	12%[11.4 µM]	8%[11.4 µM]	/	0%[11.4 µM]
C[C@@H]1C[C@H](C)CN(S(=O)(=O)c2cc(Cl)c(Oc3ccc([N+](=O)[O-])cc3Cl)c(Cl)c2)C1	/	2%[11.4 µM]	-6%[11.4 µM]	/	2%[11.4 µM]
COc1ccc(-c2nnc3sc(-c4cccs4)nn23)cc1OC	2.6*	13%	17%	>77	0%
NCCC[C@@H](CC(=O)N[C@@H]1CCNC[C@H]1C(=O)N[C@H](CC(=O)N[C@@H](CCC(=O)O)CC(=O)O)Cc1c[nH]c2ccccc12)NC(=O)C[C@H](CO)NC(=O)[C@@H]1CNCC[C@H]1N	/	9%	11%	/	/
Cn1c(-c2ccc(Br)o2)nc2cc(Br)ccc21	/	?	16µM*	>77	6.3µM*
O=C1[C@@H]2[C@H]3C(=CC[C@@H]2C(=O)N1Cc1ccccc1)C1(OCCCO1)[C@H]1O[C@@H]1[C@H]3O	/	/	-1%[11.4 µM]	/	1%[11.4 µM]
COc1ccc(-c2cc(CCCC(=O)NCc3ccccn3)no2)cc1	/	2%	0%	/	10µM*
SMILES	PK Bst	TSHR agonist	HEK293 cAMP cs	GBA mod	Luciferase inh
Cc1noc(C)c1-c1nccc(NC2CC2)n1	/	2%	-9%	/	2%[2.29 µM]
CC(C)c1cccc2nc3c(c([Si](C)(C)C)c12)Cn1c-3cccc1=O	/	?	13µM*	/	/
CC(C)(C)c1ccc(C(=O)Nc2nonc2-c2nc3ccccc3[nH]2)cc1	>57	-1%	4%	2.4*	-1%
Cc1nc2ccccc2n1-c1ccccc1	/	9%	13%	/	1%
O=c1c2ccccc2nnn1CSc1nnc(-c2ccc3c(c2)OCO3)o1	>57	/	28%	8.8*	-9%
O=C(NCCN1C(=O)C2C3C=CC(C3)C2C1=O)Nc1ccc(Br)cc1 (stereo not given)	/	-1%	5%	/	16µM*
N#Cc1nc(COc2ccccc2)oc1N1CCN(Cc2ccccc2)CC1	>57	?	13µM*	>77	1%
N#Cc1cccc(NC(=O)N2CC[C@@]3(CCCN(S(=O)(=O)c4ccccc4)C3)C2)c1	/	/	18%	/	-2%[11.4 µM]
O=C(Nc1nc2ccc(S(=O)(=O)N3CCCCC3)cc2s1)c1ccncc1	>57	0%	0%	?	-2%
Nc1ccc([N+](=O)[O-])c(N)c1	/	?	43%	/	/
c1ccc(CNc2cc(-c3ccoc3)ncn2)cc1	/	2%	27%	/	1%[2.29 µM]
CCc1ccc(NC(=O)c2cc(C)on2)cc1	i	-4%	-4%	?	7.9µM*
CCn1c(SCC(=O)Nc2ccc(N3CCOCC3)c(Cl)c2)nnc1-c1ccc(N)cc1	/	5%	-9%	>77	13µM*
O=C(Nc1nc2ccccc2n1CCN1CCCCC1)c1ccco1	>57	?	-40%	>77	0%
COc1ncc2nc(CCc3ccccc3)c(=O)n(Cc3cccs3)c2n1	/	?	10µM*	/	0%[11.4 µM]
CN(C)Cc1ccccc1-c1nccc(NCc2cccs2)n1	/	?	25µM*	/	2%[2.29 µM]
COc1ccccc1OCc1nc(C#N)c(N2CC(C)CC(C)C2)o1 (stereo not given)	/	?	13µM*	/	-6%
COc1cccc(OC)c1C(=O)Nc1ccc2c(c1)OCCO2	/	27%	28%	/	-5%
COc1cccc(-c2cc(C(=O)N3CCCCC3C)no2)c1 (stereo not given)	/	?	?	>77	20µM*
Cc1ccc(S(=O)(=O)NC(=O)NN2CCCCCC2)cc1	>26	-6%[25.6 µM]	10%[25.6 µM]	/	0%[25.5 µM]
O=C(O)CCSc1nnc(-c2ccc3c(c2)OCO3)o1	>11	6%	15%	>77	-22%
COc1ccccc1Nc1nc(C)cc(=O)[nH]1	>57	5%	0%	?	0%
CCOC(=O)C1=C(C)Nc2nc(C)nn2C1c1ccc(OC)c(OC)c1 (stereo not given)	/	?	1.6µM*	/	1%
Cc1cc(C(=O)COc2ccc(-c3nnco3)cc2)c(C)n1Cc1ccccc1	>57	?	13µM*	?	0%
COc1cc(OC)c(NC2c3ccccc3C(=O)N2c2cc(C)ccn2)cc1Cl (stereo not given)	/	6%	4%	/	1%
CC(C)[C@@H](CC(=O)N[C@@H]1CCNC[C@H]1C(=O)N[C@H](CC(=O)N[C@@H](CCC(=O)O)CC(=O)O)Cc1c[nH]c2ccccc12)NC(=O)C[C@H](Cc1ccccc1)NC(=O)[C@@H]1CNCC[C@H]1N	/	/	5%	/	/
Cc1cccc(-n2nnnc2SCC(=O)NCCN2C(=O)CSC2=O)c1	>57	0%	3%	>77	1%
